Data published in article PMC7862700, “An all-to-all approach to the identification of sequence-specific readers for epigenetic DNA modifications on cytosine”.

Legend:
Test in all cases: DAPPL (digital affinity profiling via proximity ligation, sequencing); 10 mM Tris-HCl pH 7.5, 50 mM NaCl, 1 mM DTT, 4% glycerol, room temperature, 30 min; GST-TFs on glutathione beads, 16-mer random dsDNA library, 0.1% formaldehyde crosslink after washing; high values mean tight binding
FLI1 = molecular target: T1, FLI1 (Homo sapiens, UniProt Q01543 1-452); settings: protein: recombinant; tags: N-terminal GST; dsDNA, one strand shown
T1 sequence: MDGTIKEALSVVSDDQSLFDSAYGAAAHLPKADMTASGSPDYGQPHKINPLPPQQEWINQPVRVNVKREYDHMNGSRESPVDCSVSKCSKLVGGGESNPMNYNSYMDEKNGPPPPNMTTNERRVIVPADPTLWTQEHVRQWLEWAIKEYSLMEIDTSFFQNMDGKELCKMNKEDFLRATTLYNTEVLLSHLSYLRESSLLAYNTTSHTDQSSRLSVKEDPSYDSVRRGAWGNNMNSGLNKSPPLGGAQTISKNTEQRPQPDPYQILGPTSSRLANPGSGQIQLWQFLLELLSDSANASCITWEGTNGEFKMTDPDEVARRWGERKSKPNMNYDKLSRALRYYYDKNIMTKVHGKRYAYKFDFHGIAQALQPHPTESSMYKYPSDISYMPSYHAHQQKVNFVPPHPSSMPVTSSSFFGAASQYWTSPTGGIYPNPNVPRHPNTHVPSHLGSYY
How it was run: (§1)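 In yeast, human transcription factors were expressed with a GST fusion, then pulled down on glutathione beads and given DNA barcodes. Pooled with a tag-only sample, they were exposed to 200 nmole of a 16-mer random double-stranded DNA library (Tris/NaCl/DTT/glycerol buffer, room temperature, 30 min), washed, crosslinked with 0.1% formaldehyde, proximity-ligated using BsaI/T4 ligase for 1 h at 37 °C, PCR-amplified and read on an Illumina NextSeq500. Each hexamer's frequency of reads for a factor, divided by the matching frequency for the tag-only sample, gives the binding signal.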

ELK1 = molecular target: T2, ELK1 (Homo sapiens, UniProt P19419 1-428); settings: protein: recombinant; tags: N-terminal GST; dsDNA, one strand shown
T2 sequence: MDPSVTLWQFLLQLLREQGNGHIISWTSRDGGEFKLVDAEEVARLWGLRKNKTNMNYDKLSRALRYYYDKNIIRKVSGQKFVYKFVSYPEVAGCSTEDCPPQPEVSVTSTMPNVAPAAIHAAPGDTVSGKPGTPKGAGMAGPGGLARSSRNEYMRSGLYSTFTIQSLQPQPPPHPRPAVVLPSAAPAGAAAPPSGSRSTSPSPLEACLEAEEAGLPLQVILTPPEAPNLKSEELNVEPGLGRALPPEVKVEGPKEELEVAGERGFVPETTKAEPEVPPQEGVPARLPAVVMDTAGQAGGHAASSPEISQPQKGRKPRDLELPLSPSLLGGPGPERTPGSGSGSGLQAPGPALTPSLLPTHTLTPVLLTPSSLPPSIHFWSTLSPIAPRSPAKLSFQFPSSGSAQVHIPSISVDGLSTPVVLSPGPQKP
How it was run: as §1

GABPA = molecular target: T3, GABPA (Homo sapiens, UniProt Q06546 1-454); settings: protein: recombinant; tags: N-terminal GST; dsDNA, one strand shown
T3 sequence: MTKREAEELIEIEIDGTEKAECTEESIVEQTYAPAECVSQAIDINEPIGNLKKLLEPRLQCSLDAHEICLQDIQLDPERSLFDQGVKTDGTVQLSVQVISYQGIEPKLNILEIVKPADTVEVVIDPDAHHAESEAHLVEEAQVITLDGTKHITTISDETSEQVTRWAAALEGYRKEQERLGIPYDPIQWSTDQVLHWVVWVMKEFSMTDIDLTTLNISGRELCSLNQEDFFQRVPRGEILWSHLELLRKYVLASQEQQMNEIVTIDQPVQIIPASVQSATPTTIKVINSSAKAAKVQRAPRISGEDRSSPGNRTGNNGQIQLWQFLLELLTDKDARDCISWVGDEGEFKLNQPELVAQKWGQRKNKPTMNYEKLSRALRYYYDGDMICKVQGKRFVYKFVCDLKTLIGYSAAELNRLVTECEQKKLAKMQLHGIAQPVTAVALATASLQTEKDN
How it was run: as §1

ERG = molecular target: T4, ERG (Homo sapiens, UniProt P11308 1-479); settings: protein: recombinant; tags: N-terminal GST; dsDNA, one strand shown
T4 sequence: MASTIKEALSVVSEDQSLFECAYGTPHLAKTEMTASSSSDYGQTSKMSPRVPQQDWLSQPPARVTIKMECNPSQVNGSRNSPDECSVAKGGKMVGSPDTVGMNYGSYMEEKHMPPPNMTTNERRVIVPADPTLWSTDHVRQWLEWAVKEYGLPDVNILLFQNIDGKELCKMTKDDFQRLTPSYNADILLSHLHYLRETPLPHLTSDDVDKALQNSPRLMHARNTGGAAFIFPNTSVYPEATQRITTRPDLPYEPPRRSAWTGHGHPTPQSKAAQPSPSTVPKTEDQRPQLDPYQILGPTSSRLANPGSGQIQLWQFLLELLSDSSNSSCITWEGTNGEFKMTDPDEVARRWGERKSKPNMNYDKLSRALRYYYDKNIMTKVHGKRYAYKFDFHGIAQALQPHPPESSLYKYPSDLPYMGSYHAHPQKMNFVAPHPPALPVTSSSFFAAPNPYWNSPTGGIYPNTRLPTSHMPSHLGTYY
How it was run: as §1

ELF1 = ELF1 (Homo sapiens, UniProt P32519 1-619); settings: protein: recombinant; tags: N-terminal GST; dsDNA, one strand shown
Chain of ELF1 (P32519 whole entry): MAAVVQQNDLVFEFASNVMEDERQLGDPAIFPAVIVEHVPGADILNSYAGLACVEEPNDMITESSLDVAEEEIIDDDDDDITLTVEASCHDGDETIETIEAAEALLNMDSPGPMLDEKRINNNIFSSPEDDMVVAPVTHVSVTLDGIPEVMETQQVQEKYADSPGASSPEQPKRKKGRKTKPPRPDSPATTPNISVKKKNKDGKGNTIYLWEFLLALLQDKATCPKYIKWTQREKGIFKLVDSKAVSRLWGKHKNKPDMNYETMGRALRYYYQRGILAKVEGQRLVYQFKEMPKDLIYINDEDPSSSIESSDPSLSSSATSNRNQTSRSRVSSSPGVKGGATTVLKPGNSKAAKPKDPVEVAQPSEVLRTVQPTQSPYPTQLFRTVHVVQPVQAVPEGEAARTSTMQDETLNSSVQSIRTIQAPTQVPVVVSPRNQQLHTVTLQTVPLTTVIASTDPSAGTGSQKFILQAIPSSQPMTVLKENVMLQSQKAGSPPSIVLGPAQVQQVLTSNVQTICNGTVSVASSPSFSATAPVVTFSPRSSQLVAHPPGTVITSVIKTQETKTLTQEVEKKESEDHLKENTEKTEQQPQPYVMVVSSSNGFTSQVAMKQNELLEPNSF
How it was run: as §1

EHF = molecular target: T5, EHF (Homo sapiens, UniProt Q9NZC4 1-300); settings: protein: recombinant; tags: N-terminal GST; dsDNA, one strand shown
T5 sequence: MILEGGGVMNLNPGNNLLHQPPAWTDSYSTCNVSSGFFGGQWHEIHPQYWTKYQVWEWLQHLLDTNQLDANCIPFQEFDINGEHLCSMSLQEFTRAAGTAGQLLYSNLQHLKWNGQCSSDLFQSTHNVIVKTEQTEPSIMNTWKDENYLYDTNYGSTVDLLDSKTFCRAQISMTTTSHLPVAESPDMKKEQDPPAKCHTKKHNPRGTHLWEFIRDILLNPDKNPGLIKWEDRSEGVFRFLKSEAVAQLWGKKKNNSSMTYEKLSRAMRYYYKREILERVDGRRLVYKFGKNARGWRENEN
How it was run: as §1

SPI1 = SPI1 (Homo sapiens, UniProt P17947 1-270); settings: protein: recombinant; tags: N-terminal GST; dsDNA, one strand shown
How it was run: as §1

SPIB = SPIB (Homo sapiens, UniProt Q01892 1-262); settings: protein: recombinant; tags: N-terminal GST; dsDNA, one strand shown
Chain of SPIB (Q01892 whole entry): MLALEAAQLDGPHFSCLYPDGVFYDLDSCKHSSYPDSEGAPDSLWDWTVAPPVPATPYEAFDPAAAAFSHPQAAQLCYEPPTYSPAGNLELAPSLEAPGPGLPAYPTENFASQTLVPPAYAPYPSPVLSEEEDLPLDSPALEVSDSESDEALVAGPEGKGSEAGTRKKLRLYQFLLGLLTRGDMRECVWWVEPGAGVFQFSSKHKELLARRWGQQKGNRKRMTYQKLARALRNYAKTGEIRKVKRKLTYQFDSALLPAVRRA
How it was run: as §1

ELK3 = molecular target: T6, ELK3 (Homo sapiens, UniProt P41970 1-407); settings: protein: recombinant; tags: N-terminal GST; dsDNA, one strand shown
T6 sequence: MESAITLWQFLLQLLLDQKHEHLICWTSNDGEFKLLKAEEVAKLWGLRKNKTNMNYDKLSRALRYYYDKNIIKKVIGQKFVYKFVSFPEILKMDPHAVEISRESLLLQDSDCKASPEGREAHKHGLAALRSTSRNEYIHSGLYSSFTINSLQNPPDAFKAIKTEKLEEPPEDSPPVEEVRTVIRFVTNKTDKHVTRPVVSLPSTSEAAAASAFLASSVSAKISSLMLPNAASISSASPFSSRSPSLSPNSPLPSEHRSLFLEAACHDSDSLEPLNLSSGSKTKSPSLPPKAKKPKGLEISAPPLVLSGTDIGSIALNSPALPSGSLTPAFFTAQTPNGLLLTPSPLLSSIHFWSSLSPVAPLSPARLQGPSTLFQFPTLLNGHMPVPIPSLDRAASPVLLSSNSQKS
How it was run: as §1

FEV = molecular target: T7, FEV (Homo sapiens, UniProt Q99581 1-238); settings: protein: recombinant; tags: N-terminal GST; dsDNA, one strand shown
T7 sequence: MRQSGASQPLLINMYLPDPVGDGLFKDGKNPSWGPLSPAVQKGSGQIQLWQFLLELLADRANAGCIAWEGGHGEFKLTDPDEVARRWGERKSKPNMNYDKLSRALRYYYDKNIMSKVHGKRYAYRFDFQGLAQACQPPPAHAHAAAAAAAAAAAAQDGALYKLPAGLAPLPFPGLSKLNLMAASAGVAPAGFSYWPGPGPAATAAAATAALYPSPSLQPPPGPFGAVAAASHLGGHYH
How it was run: as §1

ETV5 = ETV5 (Homo sapiens, UniProt P41161 1-510); settings: protein: recombinant; tags: N-terminal GST; dsDNA, one strand shown
Chain of ETV5 (P41161 whole entry): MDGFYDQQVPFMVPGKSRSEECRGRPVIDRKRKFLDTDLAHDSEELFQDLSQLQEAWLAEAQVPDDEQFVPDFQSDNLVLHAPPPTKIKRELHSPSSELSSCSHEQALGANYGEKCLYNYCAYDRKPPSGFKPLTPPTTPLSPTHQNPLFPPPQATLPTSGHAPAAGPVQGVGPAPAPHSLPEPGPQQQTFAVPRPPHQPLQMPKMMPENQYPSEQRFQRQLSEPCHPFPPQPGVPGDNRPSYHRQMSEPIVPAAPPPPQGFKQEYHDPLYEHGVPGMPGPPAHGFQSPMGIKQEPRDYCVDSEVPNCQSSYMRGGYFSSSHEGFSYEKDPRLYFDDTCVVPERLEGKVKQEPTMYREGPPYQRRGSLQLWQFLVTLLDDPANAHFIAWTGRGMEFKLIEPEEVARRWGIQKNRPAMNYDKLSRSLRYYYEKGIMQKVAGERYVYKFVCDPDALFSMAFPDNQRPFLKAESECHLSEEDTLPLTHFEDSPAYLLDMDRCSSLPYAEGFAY
How it was run: as §1

HSF1 = HSF1 (Homo sapiens, UniProt Q00613 1-529); settings: protein: recombinant; tags: N-terminal GST; chain copies: 3; dsDNA, one strand shown
Chain of HSF1 (Q00613 whole entry): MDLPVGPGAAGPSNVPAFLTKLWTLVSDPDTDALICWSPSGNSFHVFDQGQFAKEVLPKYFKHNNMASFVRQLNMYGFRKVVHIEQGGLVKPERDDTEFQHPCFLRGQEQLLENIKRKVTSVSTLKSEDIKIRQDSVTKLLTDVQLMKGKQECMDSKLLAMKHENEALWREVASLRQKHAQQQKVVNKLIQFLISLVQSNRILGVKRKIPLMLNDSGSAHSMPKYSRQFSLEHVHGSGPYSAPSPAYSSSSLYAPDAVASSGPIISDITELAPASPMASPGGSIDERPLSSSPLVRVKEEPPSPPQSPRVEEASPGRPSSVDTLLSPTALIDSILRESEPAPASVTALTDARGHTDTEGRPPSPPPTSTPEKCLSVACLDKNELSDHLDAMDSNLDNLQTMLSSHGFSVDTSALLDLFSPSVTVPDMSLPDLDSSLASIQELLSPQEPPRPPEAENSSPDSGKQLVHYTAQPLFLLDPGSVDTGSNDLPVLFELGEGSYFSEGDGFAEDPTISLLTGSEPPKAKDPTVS
How it was run: as §1

SPIC = molecular target: T8, SPIC (Homo sapiens, UniProt Q8N5J4 1-248); settings: protein: recombinant; tags: N-terminal GST; dsDNA, one strand shown
T8 sequence: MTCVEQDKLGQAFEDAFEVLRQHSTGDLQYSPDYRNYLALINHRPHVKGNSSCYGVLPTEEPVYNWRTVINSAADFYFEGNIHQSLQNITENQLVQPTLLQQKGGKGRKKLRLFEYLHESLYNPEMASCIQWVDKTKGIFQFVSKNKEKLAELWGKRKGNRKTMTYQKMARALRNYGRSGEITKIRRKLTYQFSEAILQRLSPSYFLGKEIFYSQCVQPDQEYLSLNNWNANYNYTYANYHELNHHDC
How it was run: as §1

ELF4 = ELF4 (Homo sapiens, UniProt Q99607 1-663); settings: protein: recombinant; tags: N-terminal GST; dsDNA, one strand shown
Chain of ELF4 (Q99607 whole entry): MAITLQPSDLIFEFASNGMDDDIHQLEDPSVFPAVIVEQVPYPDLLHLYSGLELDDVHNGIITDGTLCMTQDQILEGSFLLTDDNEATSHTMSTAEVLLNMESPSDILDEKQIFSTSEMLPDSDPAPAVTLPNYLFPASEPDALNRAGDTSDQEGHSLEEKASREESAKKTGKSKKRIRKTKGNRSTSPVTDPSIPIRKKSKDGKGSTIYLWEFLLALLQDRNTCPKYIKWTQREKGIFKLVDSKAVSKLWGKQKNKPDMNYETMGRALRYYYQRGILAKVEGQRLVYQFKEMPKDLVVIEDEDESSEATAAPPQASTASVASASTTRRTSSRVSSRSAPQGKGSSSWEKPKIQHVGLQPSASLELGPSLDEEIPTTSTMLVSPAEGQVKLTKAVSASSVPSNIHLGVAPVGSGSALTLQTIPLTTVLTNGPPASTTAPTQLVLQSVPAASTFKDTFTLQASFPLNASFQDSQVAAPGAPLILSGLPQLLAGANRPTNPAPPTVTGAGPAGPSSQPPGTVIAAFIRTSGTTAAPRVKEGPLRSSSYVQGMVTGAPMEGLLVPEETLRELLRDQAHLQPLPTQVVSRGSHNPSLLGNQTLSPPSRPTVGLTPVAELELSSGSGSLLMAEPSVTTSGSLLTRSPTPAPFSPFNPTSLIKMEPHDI
How it was run: as §1

ELK4 = molecular target: T9, ELK4 (Homo sapiens, UniProt P28324-2 1-405); settings: protein: recombinant; tags: N-terminal GST; dsDNA, one strand shown
T9 sequence: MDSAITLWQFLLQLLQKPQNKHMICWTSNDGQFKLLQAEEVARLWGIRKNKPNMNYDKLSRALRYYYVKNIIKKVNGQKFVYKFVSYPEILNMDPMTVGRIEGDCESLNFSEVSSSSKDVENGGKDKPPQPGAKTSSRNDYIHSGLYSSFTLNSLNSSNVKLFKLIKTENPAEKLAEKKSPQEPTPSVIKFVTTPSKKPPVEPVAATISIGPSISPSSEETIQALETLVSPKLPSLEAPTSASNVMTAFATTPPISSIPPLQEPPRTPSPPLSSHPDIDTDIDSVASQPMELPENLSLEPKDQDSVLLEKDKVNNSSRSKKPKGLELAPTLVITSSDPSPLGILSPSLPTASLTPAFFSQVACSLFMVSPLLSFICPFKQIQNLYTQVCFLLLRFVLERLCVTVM
How it was run: as §1

ETV2 = molecular target: T10, ETV2 (Homo sapiens, UniProt O00321 1-342); settings: protein: recombinant; tags: N-terminal GST; dsDNA, one strand shown
T10 sequence: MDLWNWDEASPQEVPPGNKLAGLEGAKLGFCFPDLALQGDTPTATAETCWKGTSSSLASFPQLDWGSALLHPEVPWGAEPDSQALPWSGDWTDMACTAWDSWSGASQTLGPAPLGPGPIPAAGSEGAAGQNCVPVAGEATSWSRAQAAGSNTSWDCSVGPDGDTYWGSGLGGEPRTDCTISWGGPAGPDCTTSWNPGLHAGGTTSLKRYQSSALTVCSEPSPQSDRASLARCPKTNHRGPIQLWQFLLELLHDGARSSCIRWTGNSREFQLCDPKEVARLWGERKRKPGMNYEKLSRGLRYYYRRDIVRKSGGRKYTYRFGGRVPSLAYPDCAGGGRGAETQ
How it was run: as §1

ELF3 = molecular target: T11, ELF3 (Homo sapiens, UniProt P78545 1-371); settings: protein: recombinant; tags: N-terminal GST; dsDNA, one strand shown
T11 sequence: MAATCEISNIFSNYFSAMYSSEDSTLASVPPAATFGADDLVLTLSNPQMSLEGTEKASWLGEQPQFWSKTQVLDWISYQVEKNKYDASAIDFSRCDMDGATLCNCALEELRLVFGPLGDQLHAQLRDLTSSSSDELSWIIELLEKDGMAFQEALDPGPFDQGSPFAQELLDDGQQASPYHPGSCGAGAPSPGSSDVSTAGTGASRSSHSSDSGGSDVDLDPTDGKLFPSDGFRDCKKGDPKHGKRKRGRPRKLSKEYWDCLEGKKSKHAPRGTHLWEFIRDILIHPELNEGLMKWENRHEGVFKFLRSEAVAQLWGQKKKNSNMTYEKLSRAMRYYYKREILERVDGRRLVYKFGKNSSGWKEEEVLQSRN
How it was run: as §1

CRX = CRX (Homo sapiens, UniProt O43186 1-299); settings: protein: recombinant; tags: N-terminal GST; dsDNA, one strand shown
Chain of CRX (O43186 whole entry): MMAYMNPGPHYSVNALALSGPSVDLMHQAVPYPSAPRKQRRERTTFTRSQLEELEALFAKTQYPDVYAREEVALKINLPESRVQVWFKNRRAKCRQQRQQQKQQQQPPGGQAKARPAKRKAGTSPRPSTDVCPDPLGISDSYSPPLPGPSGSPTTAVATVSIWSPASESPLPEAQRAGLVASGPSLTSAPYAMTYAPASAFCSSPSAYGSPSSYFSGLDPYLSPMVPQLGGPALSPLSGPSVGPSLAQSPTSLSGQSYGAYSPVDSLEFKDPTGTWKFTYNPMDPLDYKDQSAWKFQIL
How it was run: as §1

ETV1 = ETV1 (Homo sapiens, UniProt P50549 1-477); settings: protein: recombinant; tags: N-terminal GST; dsDNA, one strand shown
Chain of ETV1 (P50549 whole entry): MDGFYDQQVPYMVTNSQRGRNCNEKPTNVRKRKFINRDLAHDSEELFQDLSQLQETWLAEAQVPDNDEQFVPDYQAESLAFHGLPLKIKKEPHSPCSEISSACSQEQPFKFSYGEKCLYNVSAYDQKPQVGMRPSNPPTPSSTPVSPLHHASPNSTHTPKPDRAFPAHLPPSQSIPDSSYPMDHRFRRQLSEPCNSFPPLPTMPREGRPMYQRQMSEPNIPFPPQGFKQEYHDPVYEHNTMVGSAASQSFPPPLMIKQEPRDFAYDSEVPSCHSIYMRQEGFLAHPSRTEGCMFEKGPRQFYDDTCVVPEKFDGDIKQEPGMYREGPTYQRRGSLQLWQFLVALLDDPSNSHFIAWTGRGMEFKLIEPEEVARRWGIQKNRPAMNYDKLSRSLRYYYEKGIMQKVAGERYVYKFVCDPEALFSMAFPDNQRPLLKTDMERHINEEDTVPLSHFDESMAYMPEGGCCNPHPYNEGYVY
How it was run: as §1

## TTCGCT
FLI1
  binding signal: 1.19 fold enrichment (6-mer frequency, TF over GST control)
ELK1
  binding signal: 1.17 fold enrichment (6-mer frequency, TF over GST control)
GABPA
  binding signal: 1.32 fold enrichment (6-mer frequency, TF over GST control)
ERG
  binding signal: 1.28 fold enrichment (6-mer frequency, TF over GST control)
ELF1
  binding signal: 1.18 fold enrichment (6-mer frequency, TF over GST control)
EHF
  binding signal: 1.07 fold enrichment (6-mer frequency, TF over GST control)
SPI1
  binding signal: 1.16 fold enrichment (6-mer frequency, TF over GST control)
SPIB
  binding signal: 1.47 fold enrichment (6-mer frequency, TF over GST control)
ELK3
  binding signal: 1.45 fold enrichment (6-mer frequency, TF over GST control)
FEV
  binding signal: 1.2 fold enrichment (6-mer frequency, TF over GST control)
ETV5
  binding signal: 1.24 fold enrichment (6-mer frequency, TF over GST control)
HSF1
  binding signal: 1.29 fold enrichment (6-mer frequency, TF over GST control)
SPIC
  binding signal: 1.08 fold enrichment (6-mer frequency, TF over GST control)
ELF4
  binding signal: 1.36 fold enrichment (6-mer frequency, TF over GST control)
ELK4
  binding signal: 1.29 fold enrichment (6-mer frequency, TF over GST control)
ETV2
  binding signal: 1.49 fold enrichment (6-mer frequency, TF over GST control)
ELF3
  binding signal: 1.26 fold enrichment (6-mer frequency, TF over GST control)
CRX
  binding signal: 1.13 fold enrichment (6-mer frequency, TF over GST control)
ETV1
  binding signal: 1.27 fold enrichment (6-mer frequency, TF over GST control)
